# The source made the active and inactive calls.
# Columns and labels:
# [1] = binders of probe aFSTL3 on microarray, primary screen, stem cell growth factor project, biochemical, small-molecule microarray, fluorescence 635/667 (AID 1064); settings: higher = more signal;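 further: measures binding of the biotinylated anti-FSTL3 antibody to printed compounds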
# [2] = binders from COS7 lysate, DM2A8 probe, primary screen, torsin A project, cell lysate, small-molecule microarray, fluorescence 635/667 (AID 1065); settings: higher = more signal, COS7 lysate expressing mutant human TOR1A
# [3] = binders of probe aFGF2 on microarray, primary screen, stem cell growth factor project, biochemical, small-molecule microarray, fluorescence 635/667 (AID 1067); settings: higher = more signal;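 further: measures binding of biotinylated aFGF2 protein to printed compounds on slides; z-score merges feature fluorescence and signal-to-noise across triplicate slides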
# [4] = binders of probe aFGF10 on microarray, primary screen, stem cell growth factor project, biochemical, small-molecule microarray, fluorescence 635/667 (AID 1071); settings: higher = more signal;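 further: score merges 667 nm spot intensity and signal to noise from triplicate slides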
# [5] = molecular target: Neurogenic locus notch homolog protein 2 (Homo sapiens) (UniProt Q04721); experiment: Notch2 binders on small-molecule microarrays, primary screen, biochemical, small-molecule microarray, 635 nm fluorescence, stem cell growth factors (AID 1073); settings: Notch2 binding, higher = more signal
# [6] = molecular target: Pro-neuregulin-1, membrane-bound isoform (Homo sapiens) (UniProt Q02297); experiment: NRG1 binders on small-molecule microarrays, primary screen, psychiatric disease protein project, biochemical, small-molecule microarray, fluorescence 635/667 (AID 1075); settings: NRG1 binding, 635 nm fluorescence, higher = more signal;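 further: score combines 667 nm spot fluorescence with signal to noise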
# Sequence of Pro-neuregulin-1, membrane-bound isoform (Homo sapiens) (Q02297 whole entry, looked up, the tested form may be a part, canonical isoform): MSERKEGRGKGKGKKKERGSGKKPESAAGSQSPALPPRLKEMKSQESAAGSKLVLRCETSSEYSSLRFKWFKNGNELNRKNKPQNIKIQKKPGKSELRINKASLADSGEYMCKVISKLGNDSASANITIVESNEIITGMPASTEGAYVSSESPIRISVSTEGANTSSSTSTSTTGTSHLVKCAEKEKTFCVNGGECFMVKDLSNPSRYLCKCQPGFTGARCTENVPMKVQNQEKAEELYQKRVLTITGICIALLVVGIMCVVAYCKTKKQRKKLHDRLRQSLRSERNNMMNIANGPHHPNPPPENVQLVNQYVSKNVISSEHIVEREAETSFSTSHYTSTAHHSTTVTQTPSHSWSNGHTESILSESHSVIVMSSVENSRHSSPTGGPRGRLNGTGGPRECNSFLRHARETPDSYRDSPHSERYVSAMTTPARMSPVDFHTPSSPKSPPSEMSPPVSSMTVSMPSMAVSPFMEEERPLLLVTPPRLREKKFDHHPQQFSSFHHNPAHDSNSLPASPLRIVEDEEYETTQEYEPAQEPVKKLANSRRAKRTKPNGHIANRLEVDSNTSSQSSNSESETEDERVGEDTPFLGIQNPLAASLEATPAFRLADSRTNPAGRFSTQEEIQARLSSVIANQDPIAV
# [7] = system: Neuregulin-1 EGF-like domain; experiment: binders of neuregulin-1 EGF-like domain, primary screen, biochemical, small-molecule microarray, 635 nm fluorescence (AID 1081); settings: small-molecule microarray binding, higher = more signal;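 further: binding of the protein to compounds printed on small-molecule microarray slides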
# [8] = FRG1 promoter luciferase signal modulators, primary screen, FRG1 inhibition for FSHD, cell-based, C2C12 myotubes, firefly/Renilla luciferase, luminescence (AID 1084); settings: higher = more signal, called active from +8 up or from −8 down
# [9] = binders of probe aFST on microarray, primary screen, stem cell growth factor project, biochemical, small-molecule microarray, fluorescence 635/667 (AID 1086); settings: higher = more signal;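 further: score merges 667 nm fluorescence with signal-to-noise of each printed compound spot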
# [10] = binders of probe aHhip on microarray, primary screen, stem cell growth factor project, biochemical, small-molecule microarray, fluorescence 635/667 (AID 1087); settings: higher = more signal;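 further: score merges spot fluorescence at 667nm with spot signal to noise ratio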
# [11] = system: PRMT1 (protein arginine N-methyltransferase 1); experiment: PRMT1 binders on small-molecule microarrays, primary screen, biochemical, small-molecule microarray, 635 nm fluorescence (AID 1088); settings: small-molecule microarray binding, higher = more signal;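 further: binding of Prmt1 protein to compounds spotted on small-molecule microarray slides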
# [12] = yeast growth modulation, basal conditions, primary screen, YJM789 clinical isolate, OD600, 24 h (AID 1089);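 further: growth of clinical yeast isolate S. cerevisiae YJM 789 seeded 1000 cells per well; test concentration not given here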; settings: S. cerevisiae YJM789 growth, higher = more signal, called active from +8 up or from −8 down
# [13] = fission yeast growth modulation, primary screen, strain 972, OD600, 24 h, no modulator (AID 1090);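 further: basal condition with compound alone and no growth modifier present; test concentration not given here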; settings: S. pombe 972 growth, higher = more signal, called active from +8 up or from −8 down
# [14] = S. cerevisiae growth modulation with rapamycin, primary screen, strain BY4716, OD600, 96 h (AID 1091); settings: higher = more signal, called active from +8 up or from −8 down; further: test concentration not given here
# [15] = molecular target: Torsin-1A-interacting protein 2 (Homo sapiens) (UniProt Q8NFQ8); experiment: LULL1 binders on small-molecule microarray, primary screen, cell lysate, human LULL1 lysate, 635/667 nm fluorescence (AID 1092); settings: hLULL1 lysate binding, 635 nm fluorescence, higher = more signal;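 further: probe is lysate of COS7 cells overexpressing human LULL1; score merges per-feature 667 nm fluorescence with signal-to-noise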
# Sequence of Torsin-1A-interacting protein 2 (Homo sapiens) (Q8NFQ8 whole entry, looked up): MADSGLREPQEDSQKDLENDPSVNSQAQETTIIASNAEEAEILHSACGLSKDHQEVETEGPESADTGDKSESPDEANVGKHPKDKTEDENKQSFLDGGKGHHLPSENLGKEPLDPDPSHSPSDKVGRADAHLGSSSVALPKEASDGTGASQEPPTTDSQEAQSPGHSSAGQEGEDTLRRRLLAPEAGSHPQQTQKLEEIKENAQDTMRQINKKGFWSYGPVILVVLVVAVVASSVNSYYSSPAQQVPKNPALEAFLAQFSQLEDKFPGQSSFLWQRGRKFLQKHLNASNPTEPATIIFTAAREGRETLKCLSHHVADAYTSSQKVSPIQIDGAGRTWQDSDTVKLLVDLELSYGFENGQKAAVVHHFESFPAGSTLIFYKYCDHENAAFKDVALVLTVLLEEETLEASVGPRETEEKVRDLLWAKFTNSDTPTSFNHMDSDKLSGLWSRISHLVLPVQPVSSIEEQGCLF
# [16] = E. coli growth modulation, two-sided OD650, primary screen, E. coli filamentation project, strain DRC41, 24 h (AID 1093); settings: OD650, 24 h, higher = more signal, called active from +8 up or from −8 down;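 further: MC1000 strain lacking acrAB efflux and sulA so SOS filamentation is blocked; test concentration not given here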
# [17] = small-molecule microarray binders of probe aLefty2, primary screen, biochemical, biotinylated probe, 635/667 nm fluorescence (AID 1094); settings: higher = more signal;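 further: score merges spot fluorescence near 667 nm with spot signal-to-noise ratio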
# [18] = system: Noggin (protein binding on small-molecule microarray); experiment: Noggin binders on small-molecule microarray, primary screen, biochemical, 635/667 nm fluorescence (AID 1095); settings: 635 nm fluorescence, higher = more signal;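 further: score merges 667 nm feature fluorescence with signal to noise over triplicate slides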
# [19] = molecular target: Neurogenic locus notch homolog protein 3 (Homo sapiens) (UniProt Q9UM47); experiment: NOTCH3 binders on small-molecule microarray, primary screen, biochemical, 635/667 nm fluorescence (AID 1096); settings: NOTCH3 binding, 635 nm fluorescence, higher = more signal
# Sequence of Neurogenic locus notch homolog protein 3 (Homo sapiens) (Q9UM47 whole entry, looked up): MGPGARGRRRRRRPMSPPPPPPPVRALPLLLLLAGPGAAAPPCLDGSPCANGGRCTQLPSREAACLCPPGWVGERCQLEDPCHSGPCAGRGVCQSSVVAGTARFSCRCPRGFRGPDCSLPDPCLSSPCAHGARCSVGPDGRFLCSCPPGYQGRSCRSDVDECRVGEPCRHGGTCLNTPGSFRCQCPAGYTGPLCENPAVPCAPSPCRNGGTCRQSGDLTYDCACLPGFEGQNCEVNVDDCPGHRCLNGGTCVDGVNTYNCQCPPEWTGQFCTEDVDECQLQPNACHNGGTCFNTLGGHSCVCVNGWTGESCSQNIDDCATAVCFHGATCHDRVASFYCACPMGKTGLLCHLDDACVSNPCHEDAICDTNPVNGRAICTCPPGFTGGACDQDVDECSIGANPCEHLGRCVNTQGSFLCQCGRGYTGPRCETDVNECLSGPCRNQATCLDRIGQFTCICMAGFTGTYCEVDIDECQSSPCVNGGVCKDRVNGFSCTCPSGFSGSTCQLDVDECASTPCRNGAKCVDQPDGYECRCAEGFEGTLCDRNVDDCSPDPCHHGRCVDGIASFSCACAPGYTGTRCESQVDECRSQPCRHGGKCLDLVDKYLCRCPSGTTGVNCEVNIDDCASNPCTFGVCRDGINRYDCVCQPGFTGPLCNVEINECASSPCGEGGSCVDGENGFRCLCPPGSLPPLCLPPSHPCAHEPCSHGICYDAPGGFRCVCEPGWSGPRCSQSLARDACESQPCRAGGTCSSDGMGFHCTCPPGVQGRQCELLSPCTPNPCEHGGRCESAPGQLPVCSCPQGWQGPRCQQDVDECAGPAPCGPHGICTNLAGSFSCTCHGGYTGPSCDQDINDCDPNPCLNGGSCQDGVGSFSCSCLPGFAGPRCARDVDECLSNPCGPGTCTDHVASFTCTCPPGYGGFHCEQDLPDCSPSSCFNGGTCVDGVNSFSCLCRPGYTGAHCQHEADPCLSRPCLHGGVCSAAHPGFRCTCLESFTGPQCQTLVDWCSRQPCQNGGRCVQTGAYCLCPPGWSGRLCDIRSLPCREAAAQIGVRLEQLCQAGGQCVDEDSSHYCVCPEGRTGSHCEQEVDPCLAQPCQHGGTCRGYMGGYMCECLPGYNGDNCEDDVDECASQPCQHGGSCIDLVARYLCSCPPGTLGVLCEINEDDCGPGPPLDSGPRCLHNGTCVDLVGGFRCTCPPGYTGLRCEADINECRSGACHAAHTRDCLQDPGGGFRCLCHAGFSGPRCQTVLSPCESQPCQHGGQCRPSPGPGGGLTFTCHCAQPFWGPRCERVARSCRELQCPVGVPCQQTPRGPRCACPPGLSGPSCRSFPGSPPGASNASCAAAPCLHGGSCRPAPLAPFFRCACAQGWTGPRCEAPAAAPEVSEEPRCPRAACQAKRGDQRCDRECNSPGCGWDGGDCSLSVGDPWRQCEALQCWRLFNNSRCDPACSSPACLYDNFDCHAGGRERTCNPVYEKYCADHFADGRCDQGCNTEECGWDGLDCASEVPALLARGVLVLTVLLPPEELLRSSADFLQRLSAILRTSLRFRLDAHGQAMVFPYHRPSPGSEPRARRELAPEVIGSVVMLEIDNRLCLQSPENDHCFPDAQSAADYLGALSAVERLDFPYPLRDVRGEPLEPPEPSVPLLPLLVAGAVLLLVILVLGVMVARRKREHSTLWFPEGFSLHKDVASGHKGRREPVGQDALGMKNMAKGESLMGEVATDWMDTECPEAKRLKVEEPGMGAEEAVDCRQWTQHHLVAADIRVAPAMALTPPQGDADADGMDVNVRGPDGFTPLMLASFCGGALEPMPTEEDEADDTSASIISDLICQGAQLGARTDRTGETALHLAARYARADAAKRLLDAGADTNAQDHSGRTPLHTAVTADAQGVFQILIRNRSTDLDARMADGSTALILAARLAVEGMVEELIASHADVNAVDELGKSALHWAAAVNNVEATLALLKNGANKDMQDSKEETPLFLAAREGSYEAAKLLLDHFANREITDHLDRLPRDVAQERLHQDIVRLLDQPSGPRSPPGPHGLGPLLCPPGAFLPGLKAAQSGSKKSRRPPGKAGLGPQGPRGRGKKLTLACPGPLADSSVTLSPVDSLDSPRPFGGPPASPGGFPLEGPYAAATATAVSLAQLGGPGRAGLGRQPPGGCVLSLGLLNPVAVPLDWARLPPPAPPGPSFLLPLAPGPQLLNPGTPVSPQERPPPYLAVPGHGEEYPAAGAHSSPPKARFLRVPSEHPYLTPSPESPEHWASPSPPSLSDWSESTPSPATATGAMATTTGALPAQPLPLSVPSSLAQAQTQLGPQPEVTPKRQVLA
# [20] = small-molecule microarray binders of probe aEGFR, primary screen, biochemical, biotinylated probe, 635/667 nm fluorescence (AID 1097); settings: higher = more signal;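 further: probe is a biotinylated anti-EGFR antibody binding compounds printed on slides; score combines fluorescence near 667 nm and signal to noise of each spot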
Structure (SMILES),composite z-score [1],composite z-score [2],composite z-score [3],composite z-score [4],composite z-score [5],composite z-score [6],composite z-score [7],z-score [8],composite z-score [9],composite z-score [10],composite z-score [11],z-score [12],z-score [13],z-score [14],composite z-score [15],z-score [16],composite z-score [17],composite z-score [18],composite z-score [19],composite z-score [20]
CCOC(=O)C[C@H]1[C@H](OC(=O)c2ccccc2-c2ccccc2)[C@@H](NC(=O)CC(C)C)c2cc(OCCCO)ccc2N1C(=O)c1ccc2ccccc2n1,-0.469,0.257,-0.0463,0.414,0.549,-0.121,0.324,0.0832 (inactive),0.535,0.0274,0.0508,-0.0014 (inactive),-0.0812 (inactive),0.116 (inactive),1.19,-0.64 (inactive),-0.158,0.219,-0.0063,0.0111
CCC[C@@H]1C[C@@]1(CCC)[C@@H](NP(=O)(c1ccccc1)c1ccccc1)c1ccc(Cl)cc1,0.337,-0.23,0.0368,-0.387,-0.615,-0.23,-0.414,1.8 (inactive),-0.223,0.982,-0.189,1.2 (inactive),0.095 (inactive),0.956 (inactive),0.334,-1.79 (inactive),-0.0703,0.112,-0.151,-0.233
C=CCOC(=O)[C@@H]1[C@H]2C(=O)O[C@H](c3ccccc3)[C@H](c3ccccc3)N2[C@H](c2ccc(OCCOC(=O)[C@H]3C[C@H]4C(=O)N[C@@H](CCCCNC(C)=O)C(=O)N4[C@H]3c3cccc(OCCO)c3)cc2)[C@@]12C(=O)Nc1ccc(I)cc12,-0.0066,0.99,-0.0718,0.404,0.544,0.851,1.28,0.49 (inactive),0.252,0.0479,1.54,1.71 (inactive),1.38 (inactive),3.9 (inactive),1.78,0.136 (inactive),-0.195,1.68,1.12,-0.0882
CC(C)(C)OC(=O)CC[C@@]1(C(=O)O)N=C(c2ccc(OCCCO)cc2)O[C@@H]1c1ccccc1,0.308,-0.648,-0.0459,0.13,0.347,1.96,1.53,0.853 (inactive),0.398,0.24,0.618,0.586 (inactive),1.24 (inactive),0.519 (inactive),3.55,0.0219 (inactive),0.021,-0.423,0.183,-0.0884
O=C(O)[C@H]1C[C@H]2C(=O)N3CCC[C@H]3C(=O)N2[C@H]1c1cccc(OCCO)c1,0.376,0.812,-0.0985,0.178,-0.237,0.337,1.25,6.19 (inactive),-0.0791,0.176,1.04,-0.187 (inactive),-0.391 (inactive),0.0709 (inactive),2.55,0.849 (inactive),0.027,0.287,0.237,-0.109
C=CC[C@@]1(C(=O)N2CCCCC2)N=C(c2ccc(OCCCO)cc2)O[C@@H]1c1ccccc1,1,0.651,0.0336,0.307,0.201,1.56,1.19,-1.21 (inactive),0.688,0.595,1.56,-2.83 (inactive),-5.65 (inactive),-1.18 (inactive),3.06,0.868 (inactive),0.361,1.14,0.5,0.0222
COc1cc2c(cc1OC)CN(C(=O)[C@H]1[C@@H]3C(=O)O[C@@H](c4ccccc4)[C@@H](c4ccccc4)N3[C@@H](c3ccc(OCCO)cc3)[C@]13C(=O)Nc1ccc(C#CC4(O)CCCCCC4)cc13)CC2,1.18,0.774,-0.0358,0.326,1.51,1.25,1.32,-0.126 (inactive),1.6,1.65,1.56,3.2 (inactive),1.28 (inactive),4.84 (inactive),2.37,2.32 (inactive),1.02,1.47,1.09,0.678
O=C1OCC=C[C@H]2OC34C=CCN(Cn5nnc6ccccc65)C(=O)[C@H]3N(CCCCCCO)C(=O)[C@@H]4[C@@H]12 (stereo not given in full),0.492,-0.334,-0.163,-0.54,-0.522,1.91,1.52,0.215 (inactive),-0.116,-0.201,-0.184,-1.47 (inactive),-1.19 (inactive),-0.66 (inactive),1.29,-0.218 (inactive),-0.0356,-1.04,-0.0986,-0.195
CC(C)CNC(=O)[C@@H]1c2ccccc2C(=O)N(Cc2cc(F)cc(C(F)(F)F)c2)[C@H]1c1ccc(CO)cc1,0.366,-0.23,0.0079,0.207,0.561,0.38,1.23,-1.78 (inactive),0.0604,-0.0237,1.4,-0.212 (inactive),-0.758 (inactive),-0.483 (inactive),1.73,2.93 (inactive),0.188,0.179,0.379,-0.0214
CC[C@H]1C2=C3C(CC[C@H]4C(OCc5ccc(F)cc5C(F)(F)F)OC[C@](C)([C@@H]34)N(C(=O)OC(C)(C)C)C2)C2COC(=O)OCC21 (stereo not given in full),0.0488,-0.377,0.0246,0.112,1.25,1.47,0.874,1.82 (inactive),1.73,-0.0047,0.254,0.416 (inactive),1.13 (inactive),0.896 (inactive),3.34,-1.81 (inactive),0.375,-0.581,1.1,-0.117
